Source: PubChem BioAssay (NCATS)
Results filed as inconclusive are left out. The source made the active and inactive calls. Calls follow the shape of the dose curve; as a rule, active = well fitted inhibition curve with a large enough effect; inconclusive = small, poorly fitted or top-dose-only effect; inactive = flat fitted curve, though single readings scatter.

How the values were obtained:
[1] = qHTS profiling for inhibitors of Plasmodium falciparum proliferation (AID 504749); also: nearly all actives have a fitted effect of over 60% in size;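 as to activity, negative = inhibition: 0% = DMSO vehicle and full inhibition = artemisinin control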; conditions: P. falciparum in erythrocytes, SYBR Green DNA, 72 h
In short: (§1)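 Readout was DNA-dye fluorescence from lysed cultures, ex 485/em 535 nm. Parasitized red cells had grown 72 h with compound; data scaled between 0.29 uM artemisinin and DMSO wells and corrected using vehicle-only plates.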

[2] = tested on: 3D7; test: as above; conditions: P. falciparum in erythrocytes, SYBR Green DNA, 72 h; series mostly up to 28.7 µM
In short: as §1

[3] = tested on: 7G8; test: as above; conditions: P. falciparum in erythrocytes, SYBR Green DNA, 72 h; series mostly up to 28.7 µM
In short: as §1

[4] = at 28.7 µM (top of the series), parasite line A
[5] = at 28.7 µM (top of the series), parasite line B
[6] = at 12.8 µM (top of the series), parasite line A
[7] = at 12.8 µM (top of the series), parasite line B
Potency is read from the fitted curve at half-maximal effect.

O=C1CC[C@@]2(O)C3Cc4ccc(O)c5c4C2(CCN3CC2CC2)[C@H]1O5 (stereo partly drawn)
inactive: activity, negative = inhibition [1, 4] 9.65% | activity, negative = inhibition [1, 5] 8.16% | Potency [2] | Potency [3]

C=CCN=C=S
inactive: activity, negative = inhibition [1, 4] -3.28% | activity, negative = inhibition [1, 5] 7.56% | Potency [2] | Potency [3]

C=CCN1CCC23c4c5ccc(O)c4O[C@H]2C(=O)CC[C@@]3(O)C1C5 (stereo partly drawn)
inactive: activity, negative = inhibition [1, 4] 8.48% | activity, negative = inhibition [1, 5] -7.58% | Potency [2] | Potency [3]

O=C(CCl)c1ccc(Oc2ccc(C(=O)CCl)cc2)cc1
inactive: activity, negative = inhibition [1, 4] 5.66% | activity, negative = inhibition [1, 5] 2.87% | Potency [2] | Potency [3]

O=[N+]([O-])C(Br)(CO)CO
inactive: activity, negative = inhibition [1, 4] 4.06% | activity, negative = inhibition [1, 5] -7.41% | Potency [2] | Potency [3]

NCC(O)c1cccc(O)c1 (stereo not drawn)
inactive: activity, negative = inhibition [1, 4] 5.65% | activity, negative = inhibition [1, 5] 12% | Potency [2] | Potency [3]

Oc1cc(Cl)c(Cl)cc1Cl
inactive: activity, negative = inhibition [1, 4] 4.1% | activity, negative = inhibition [1, 5] -8.4% | Potency [2]
active: Potency [3] 11.2 µM

Cc1sc2ccccc2c1CC1=NCCN1
active: Potency [3] 10 µM
inactive: activity, negative = inhibition [1, 4] 5.82% | activity, negative = inhibition [1, 5] -2.48% | Potency [2]

COc1ccc(OC)c(C(O)C(C)N)c1 (stereo not drawn)
inactive: activity, negative = inhibition [1, 4] 12.5% | activity, negative = inhibition [1, 5] -2.03% | Potency [2] | Potency [3]

O[C@H]1[C@H]2[C@H](O)CCCN2C[C@H]1O
inactive: activity, negative = inhibition [1, 4] 9.76% | activity, negative = inhibition [1, 5] 2.41% | Potency [2] | Potency [3]

O=S(=O)(O)c1cc(O)ccc1O
inactive: activity, negative = inhibition [1, 6] 3.73% | activity, negative = inhibition [1, 7] -1.7% | Potency [2] | Potency [3]

C=CCN(C1=NCCN1)c1c(Cl)cccc1Cl
inactive: activity, negative = inhibition [1, 4] 11.1% | activity, negative = inhibition [1, 5] 1.37% | Potency [2] | Potency [3]

CCC1(C)CC(=O)NC(=O)C1
inactive: activity, negative = inhibition [1, 6] 7.23% | activity, negative = inhibition [1, 7] 5.64% | Potency [2] | Potency [3]

N#CC(C#N)=Cc1cc(O)c(O)c(O)c1
active: Potency ([1]; parasite line A) 11.2 µM | Potency ([1]; parasite line B) 11.2 µM | Potency [2] 10 µM | Potency [3] 4.47 µM

C[N+]1(C)C2CCC1CC(OC(=O)c1c[nH]c3ccccc13)C2 (stereo not drawn)
inactive: activity, negative = inhibition [1, 4] 3.31% | activity, negative = inhibition [1, 5] 10.8% | Potency [2] | Potency [3]

C[C@]12CCC(=O)C[C@@H]1CC[C@@H]1[C@@H]2CC[C@]2(C)[C@@H](O)CC[C@@H]12
inactive: activity, negative = inhibition [1, 4] -12.4% | activity, negative = inhibition [1, 5] 4.65% | Potency [2] | Potency [3]

CC(C)(O)C1C2OC(=O)C1C1(O)CC3OC34C(=O)OC2C14C (stereo not drawn)
inactive: activity, negative = inhibition [1, 4] 13.7% | activity, negative = inhibition [1, 5] 0.0355% | Potency [2] | Potency [3]

Oc1cccc[c]1[Hg][Cl]
active: Potency ([1]; parasite line A) 5.01 µM | Potency ([1]; parasite line B) 6.31 µM | Potency [2] 8.91 µM | Potency [3] 1.78 µM

[O]=[Cd]
inactive: activity, negative = inhibition [1, 4] 10.1% | activity, negative = inhibition [1, 5] 8.29% | Potency [2] | Potency [3]

O=C1CCCCC1CN1CCCCC1 (stereo not drawn)
inactive: activity, negative = inhibition [1, 4] 6.14% | activity, negative = inhibition [1, 5] 5.73% | Potency [2] | Potency [3]

O=[N+]([O-])c1cc(I)c(O)c(I)c1
inactive: activity, negative = inhibition [1, 4] -8.29% | activity, negative = inhibition [1, 5] -20.5% | Potency [2] | Potency [3]

COC1=CC=C2[C@H]3Cc4ccc(OC)c5c4[C@@]2(CCN3C)[C@H]1O5
inactive: activity, negative = inhibition [1, 6] -6.15% | activity, negative = inhibition [1, 7] 12.3% | Potency [2] | Potency [3]

CCC1(c2ccccc2)C(=O)NC(=O)N(C(=O)c2ccccc2)C1=O (stereo not drawn)
active: Potency [3] 10 µM
inactive: activity, negative = inhibition [1, 4] -16% | activity, negative = inhibition [1, 5] 9.27% | Potency [2]

CCCC(C)C1(CC)C(=O)NC(=O)NC1=O (stereo not drawn)
inactive: activity, negative = inhibition [1, 4] 2.58% | activity, negative = inhibition [1, 5] 0.184% | Potency [2] | Potency [3]

O=c1[nH]cc(N(CCCl)CCCl)c(=O)[nH]1
inactive: activity, negative = inhibition [1, 4] -0.577% | activity, negative = inhibition [1, 5] -4.63% | Potency [2] | Potency [3]

COc1ccc2c3c1O[C@H]1C(=O)CC[C@H]4[C@@H](C2)N(C)CC[C@]314
inactive: activity, negative = inhibition [1, 4] 0.497% | activity, negative = inhibition [1, 5] -7.39% | Potency [2] | Potency [3]

C#CC(C)(O)CC (stereo not drawn)
inactive: activity, negative = inhibition [1, 4] 3.88% | activity, negative = inhibition [1, 5] -6.77% | Potency [2] | Potency [3]

CC(=O)OO
inactive: activity, negative = inhibition [1, 4] 5.76% | activity, negative = inhibition [1, 5] 13% | Potency [2] | Potency [3]

ClCC1CO1 (stereo not drawn)
inactive: activity, negative = inhibition [1, 4] 2.63% | activity, negative = inhibition [1, 5] -1.12% | Potency [2] | Potency [3]

[Cl-].[Cl-].[Hg+2]
active: Potency ([1]; parasite line A) 7.94 µM | Potency ([1]; parasite line B) 8.91 µM | Potency [2] 12.6 µM | Potency [3] 11.2 µM

CC(N)Cc1ccc(O)cc1 (stereo not drawn)
inactive: activity, negative = inhibition [1, 4] -0.875% | activity, negative = inhibition [1, 5] 1.76% | Potency [2] | Potency [3]

C[C@H]1CC[C@@H]2[C@@H](C)[C@H]3[C@H](C[C@H]4[C@@H]5CC=C6CC(O[C@@H]7O[C@H](CO)[C@H](O)[C@H](O[C@@H]8O[C@H](CO)[C@@H](O)[C@H](O)[C@H]8O)[C@H]7O[C@H]7O[C@@H](C)[C@H](O)[C@@H](O)[C@H]7O)CC[C@]6(C)[C@H]5CC[C@]34C)N2C1 (stereo partly drawn)
inactive: activity, negative = inhibition [1, 4] -2.66% | activity, negative = inhibition [1, 5] 12% | Potency [2] | Potency [3]
